Experimental data as given in PubChem BioAssay AID893 (National Center for Advancing Translational Sciences (NCATS), 2007).
The campaign covered roughly 75,000 compounds. About 5,700 (7.6%) were called active. Roughly 7% stayed inconclusive and do not appear here. Calls come from the whole dose curve; as a rule, active = well fitted inhibition curve with a large enough effect; inconclusive = small, poorly fitted or top-dose-only effect; inactive = no such curve, though single readings can be large or run the other way. This excerpt belongs to a sample that is enriched for actives.

What follows are compounds tested against 3-hydroxyacyl-CoA dehydrogenase type-2 (Homo sapiens) (UniProt Q99714) (assay: qHTS Assay for Inhibitors of HSD17B4, hydroxysteroid (17-beta) dehydrogenase 4). Conditions: recombinant HSD17B10, NADH fluorescence kinetic; series mostly up to 57.1 µM.
Procedure, shortened: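 20 nM HADH2, pH 9.0 Tris/Tween; cpd preinc 15 min RT; start w/ 1 mM NAD+ + 90 uM b-hydroxybutyryl-CoA; kinetic fluor ex360/em450 q30s x 4 min; delta last-first.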
% is set by controls: 0 for no effect and ±100 for the full control effect; potency is the fitted concentration of half-maximal effect.
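Note: the protocol describes HADH2 (HSD17B10) and not the HSD17B4 of the title; nearly all actives have a fitted effect of over 70% in size.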

Potency, inactive:
CCCc1nc2ccccc2c(=O)n1NC(=O)c1c(O)c2ccccc2[nH]c1=O
CCC(=O)N1CCN=C1SCc1ccc(F)cc1
COCCNC(=O)C(c1ccc(C)o1)N(Cc1ccccc1)C(=O)Cn1nnc2ccccc21 (stereo not given)
COc1c(C(=O)N2CCCC2)ccc2ccccc12
CCC1=C(OC(=O)N(CC)CC)N2C(=O)OC(=NCCc3c[nH]c4ccccc34)[C@]2(C)[C@H]2C1=CC[C@H]1C(=O)N(CC)C(=O)[C@H]12
COc1c(F)c(F)c(-c2csc(N)n2)c(F)c1F
O=C(Nc1nnc(CCc2ccccc2)s1)C1CCCO1 (stereo not given)
CCN(CC)S(=O)(=O)N1CCC(C(=O)NC(C)CCc2ccccc2)CC1 (stereo not given)
COC(=O)c1ccc(C2NC(=O)NC(C)=C2C(=O)N(C)C)cc1 (stereo not given)
COc1ccc(N2C(=O)CCC(C(=O)Nc3ccccn3)C2c2ccc(OC)c(OC)c2)cc1 (stereo not given)
C=CCN1C(=O)C(O)(CC(=O)c2ccc(Cl)cc2)c2ccccc21 (stereo not given)
CCOC(=O)CCCNC(=O)CN1C(=O)NC(CCc2ccccc2)C1=O (stereo not given)
O=C(CCS(=O)(=O)Cc1ccccc1F)NCCCN1CCCCC1
CCCNC(=O)C1CC(=O)N(c2ccc(OCC(=O)Nc3cccc(C)c3C)cc2)C1 (stereo not given)
COc1ccc(C(=O)N2CCC3(CCCN(C(c4ccccc4)c4ccccc4)C3)CC2)cc1
Cc1ccccc1CN1CCN(CC(=O)NCc2ccccn2)C1=O
COc1ccc2[nH]cc(CCNc3ncnc4ccc(-c5ccc(C(=O)N(C)C)cc5)cc34)c2c1
CCCc1nc2c3cnn(-c4cccc(Cl)c4)c3ncn2n1
Cn1c2c(c(=O)n(C)c1=O)C(c1ccc(O)cc1)Nc1ccccc1O2 (stereo not given)
CN/C(=C\[N+](=O)[O-])NCCSCc1csc(CN(C)C)n1
O=C(CSc1nnc2ccccn12)c1ccccc1
Cc1nnc(SCC(=O)Nn2cnnc2)s1
COc1ccccc1C(=O)NCCn1cc(SCC(=O)NCc2ccco2)c2ccccc21
O=C(OCC(COC(=O)c1ccccc1)(COC(=O)c1ccccc1)COC(=O)c1ccccc1)c1ccccc1
CN1CCN(c2ncncc2-c2ccc(C(=O)N(C)C)cc2)CC1
CC(=O)Nc1cc(C(=O)O)ccc1S(=O)(=O)c1ccc(Cl)cc1
O=C(O)C1=CCCN(CCON=C(c2ccccc2)c2ccccc2)C1
CCC(=O)c1ccc(OCC(O)CN2C(=O)NC(C)(C)C2=O)cc1 (stereo not given)
COc1ccc(OC)c(CNC(=O)CCc2nc(-c3cccs3)no2)c1
COC(=O)c1cn(-c2ccccc2)nc1-c1cccnc1
O=C(Nc1cccc2c1CCCC2)C1CCN(C(=O)NC2CCCCC2)CC1
Cc1ccc2nc(NC3=NCN(CCc4ccccc4)CN3)nc(C)c2c1
CC(C)(C)NC(=O)NC(=O)COC(=O)Cn1c(C(F)(F)F)nc2ccccc21
CCOC(=O)c1ccc(N2C(=O)CC(Sc3nc(O)c(CC)c(=O)[nH]3)C2=O)cc1 (stereo not given)
CSCC[C@H](NC(=O)NCCc1ccc(F)cc1)C(=O)O
COc1ccccc1N1CCN(C(=O)CSc2nnc(-c3ccoc3C)o2)CC1
O=C(CN(CC1CCCO1)C(=O)CNS(=O)(=O)c1ccccc1)NCc1ccccc1 (stereo not given)
Cc1cccc(N2CCN(S(=O)(=O)c3ccc4c(c3)c(=O)n(C)c(=O)n4C)CC2C)c1 (stereo not given)
Cc1cccc(NC(=O)CSc2nc3c(c(=O)[nH]2)CCC3)c1C
COc1cccc(-c2nc(S(=O)(=O)c3ccccc3)c(N3CCOCC3)o2)c1
COc1ccc(N2CCN(C(=O)CSc3nnc4ncccn34)CC2)cc1
C=C(C)Cn1c(SCC(=O)NCc2ccco2)nc2sc3c(c2c1=O)CCC3
CCOc1ccc(OCC)c(NC(=O)CSc2nnc(Cn3cnc4ccccc43)n2C)c1
CCOC(=O)N1CCC(Nc2c(NCCN3CCN(c4cccc(Cl)c4)CC3)c(=O)c2=O)CC1
COc1ccc(CCNC(=O)C2CCN(c3nn4c(=O)cc(C)nc4s3)CC2)cc1OC
C/C(O)=C\c1nc(=O)c2c(C)cc(C)nc2n1-c1ccccc1
Cc1cc(N(C)C)cc(C)[n+]1[O-]
O=c1c(-c2ccc(F)c(F)c2)nc2cncnc2n1-c1ccccc1
COC1C[C@@H](O[C@@H]2C(C)C(=O)OC(C)C(C)C(O)C(C)C(=O)[C@@]3(CO3)CC(C)C(OC3OC(C)CC(N(C)C)C3O)C2C)OC(C)[C@@H]1O (stereo not given in full)
CCOC(=O)C1CCCN(C(=O)c2ccc(CS(=O)(=O)c3ccc(Br)cc3)o2)C1 (stereo not given)
COCCNCCOCCOc1cccc(OC)c1
Cc1ccc(Nc2cc(=O)n(C3CCCCC3)c(=O)[nH]2)cc1C
O=C(CSc1nnc(-c2ccccc2)o1)N1CCOCC1
O=C(CCN1C(=O)c2ccncc2C1=O)Nc1ccc2c(c1)OCCO2
Cc1nnc(NC(=O)CCC(=O)N2CCC(C)CC2)s1
O=C(Cc1ccccc1)n1nc(-c2ccccc2)nc1NCc1ccco1
COc1ccccc1OCCNCC(O)COc1cccc2[nH]c3ccccc3c12 (stereo not given)
CNc1ncnc2ccc(-c3cccc(NS(C)(=O)=O)c3)cc12
Cc1occc1C(=O)Nc1cccc(Cn2cccn2)c1
C=CCSc1nc2ccccc2[nH]1
C=C(C)C1CC=C(C)C(O)C1 (stereo not given)
COc1ccc(NC(=O)c2ccc(OC)cc2)cc1
Cn1cc(-c2nc3cnc(N4CCNCC4)nc3n(CCc3ccccc3)c2=O)c2ccccc21
CC(C)N(CCNC(=O)c1ccc(-n2c(=O)c(=O)[nH]c3ccccc32)cc1)C(C)C
CCCC[C@H]1C(=O)N(c2ccccc2)N(c2ccc(O)cc2)C1=O
CC(C)NC(=O)N1CCCC2(CCN(C(=O)c3cccn3C)CC2)C1
COc1ccc(S(=O)(=O)N2CCC(C(=O)N3CCOCC3)CC2)cc1OC
COc1cccc(Nc2nnc(SCC(=O)N3CC(C)OC(C)C3)s2)c1 (stereo not given)
CCn1c(NCCc2ccc(OC)c(OC)c2)nc2c1c(=O)n(C)c(=O)n2C
O=C(C1CCCO1)N(Cc1ccccc1)c1ccccc1 (stereo not given)
CCCCNC(=O)CSc1nnc(-c2ccco2)n1C
COCCN(CC(=O)Nc1ccccc1C)S(=O)(=O)c1ccc(S(=O)(=O)N2CCCC2)cc1
O=C(c1cc(-c2cccc(O)c2)on1)N1CCc2ccccc2C1

Potency, active:
Cc1noc(C)c1-c1nc(Nc2ccccc2)c2ccccc2n1 20 µM
NC(=O)COc1ccc2c3c(c(=O)oc2c1)CCCCC3 25.1 µM
O=C1CCCN1CCCNc1ncnc2c1[nH]c1ccccc12 31.6 µM
Cn1c(-c2ccc(C(=O)c3ccccc3)s2)nc2ccccc21 25.1 µM
c1ccc2c(Nc3ccncc3)nc(-c3ccc4c(c3)OCO4)nc2c1 25.1 µM
CN(CCOc1ccc(CC2SC(=O)NC2=O)cc1)c1ccccn1 (stereo not given) 31.6 µM
COc1ccc(OC)c(C(=O)CSc2nnc(-c3cccs3)o2)c1 31.6 µM
COc1ccccc1CNc1ncnc2ccc(-c3ccc4c(c3)OCO4)cc12 31.6 µM
CN1C(=O)c2ccc(NC(=O)c3c(F)c(F)c(F)c(F)c3F)cc2C1=O 12.6 µM
Fc1ccc2[nH]c3c(N4CCSCC4)ncnc3c2c1 25.1 µM
CCOC(=O)c1cnc2sccn2c1=O 25.1 µM
Cc1ccc(C(=O)Nc2nnc(-c3cccs3)s2)cc1C 25.1 µM
CCOC(=O)Cc1c(C)nc2c(C#N)c(C)nn2c1C 25.1 µM
Cn1cccc1C(=O)NC(=O)COC(=O)Cc1coc2ccc3ccccc3c12 31.6 µM
COc1cccc(-c2nc3cc(C)ccc3o2)c1 25.1 µM
CCCCOc1ccc(-c2ncc(C(=O)OCC)c(N)n2)cc1 31.6 µM
COc1ncc2nc(-c3ccc(Cl)cc3)c(=O)n(C)c2n1 31.6 µM
c1ccc(CSc2nnc(-c3ccco3)c(-c3ccco3)n2)cc1 10 µM
COc1ccc2c(CC(=O)Nc3nnc(C4CC4)s3)coc2c1 25.1 µM
CCOc1ccc2[nH]c(=O)c(CN(CCCO)C(C)=O)cc2c1 31.6 µM
c1ccc(-n2ncc(-c3nn[nH]n3)n2)cc1 31.6 µM
C=CC(=O)c1ccc2ccccc2c1 25.1 µM
Cc1cccc(NC(=O)CSC(N)=O)c1C 31.6 µM

Activity change, negative = inhibition, inactive:
C[C@@H]1/C=C\CC(=O)OC[C@H]2O[C@@H](C=C[C@@H]2O)[C@H](C)/C=C\CC(=O)OC[C@H]2O[C@H]1C=C[C@@H]2O -0.26% [at 11.4 µM]
C[C@@H](c1ccccc1)N1C(=O)[C@H]2[C@H]3[C@H](O)[C@H](O)C/C(=N/OC[C@@H](O)COCc4ccco4)[C@@H]3CC[C@@H]2C1=O 1.97% [at 11.4 µM]
COC(=O)NC(c1ccccc1)[C@]1(C(C)=O)CCCC1=O (stereo not given in full) 3.19% [at 11.4 µM]
COc1ccc(C(=O)N/N=C2/C(=O)c3c(C)cc(C)cc3CC2(C)C)cc1 12.3% [at 11.4 µM]
